According to PubChem BioAssay AID1159580 (chemical genetic matrix, 2015):
In all, about 5,500 compounds went through this assay and about 2,000 (36%) were called active. Roughly 18% stayed inconclusive and do not appear here. Rule as the data show it: active = normalized growth mostly below about 0.91 (no sharp cut-off); inconclusive = no clear call, values can overlap the other calls; inactive = mostly above about 0.92. The list shows a part of the results.

Assay: chemical genetic growth profiling, strain panel (AID 1159580);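 also: tested at 20 µM; growth read once vehicle control cultures reached saturation at 30 °C; 1 = growth at the plate median or of vehicle wells; lower values mean less growth of the strain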
Settings: growth OD

Measured: normalized growth

Cc1cc(C)cc(OCC2CNC(=O)O2)c1 (configuration not stated)
inactive: S. cerevisiae deletion strains, locus YJR075W, strain HOC1, hits give low values 1.01 | S. cerevisiae deletion strains, locus YKL009W, strain mrt4, hits give low values 1.02 | S. cerevisiae deletion strains, locus YKL068W, hits give low values 1.02 | S. cerevisiae deletion strains, locus YKL085W, strain MDH1 (second series), hits give low values 1.01 | S. cerevisiae deletion strains, locus YKL085W, strain MDH1, hits give low values 1.01 | S. cerevisiae deletion strains, locus YKL160W, strain elf1, hits give low values 0.973 | S. cerevisiae deletion strains, locus YKL190W, strain CNB1, hits give low values 1.01 | S. cerevisiae deletion strains, locus YKR001C, strain vps1, hits give low values 1.01 | S. cerevisiae deletion strains, locus YKR026C, strain gcn3, hits give low values 0.978 | S. cerevisiae deletion strains, locus YKR091W, strain srl3, hits give low values 0.985 | S. cerevisiae deletion strains, locus YLL001W, strain dnm1, hits give low values 0.976 | S. cerevisiae deletion strains, locus YLL026W, hits give low values 0.988 | S. cerevisiae deletion strains, locus YLL041C, strain sdh2, hits give low values 0.972 | S. cerevisiae deletion strains, locus YLR027C, strain aat2, hits give low values 0.985 | S. cerevisiae deletion strains, locus YLR039C, strain RIC1, hits give low values 1.04 | S. cerevisiae deletion strains, locus YLR058C, strain SHM2, hits give low values 1.01 | S. cerevisiae deletion strains, locus YLR102C, strain apc9, hits give low values 1.02 | S. cerevisiae deletion strains, locus YLR113W, strain HOG1, hits give low values 1.03 | S. cerevisiae deletion strains, locus YLR221C, strain rsa3, hits give low values 0.966 | S. cerevisiae deletion strains, locus YLR258W, strain gsy2, hits give low values 0.981 | S. cerevisiae deletion strains, locus YLR262C, strain YPT6 (second series), hits give low values 0.962 | S. cerevisiae deletion strains, locus YLR262C, strain YPT6, hits give low values 1.07 | S. cerevisiae deletion strains, locus YLR268W, strain sec22, hits give low values 1.01 | S. cerevisiae deletion strains, locus YLR320W, strain mms22, hits give low values 0.978 | S. cerevisiae deletion strains, locus YLR330W, strain CHS5, hits give low values 1.01 | S. cerevisiae deletion strains, locus YLR342W, strain FKS1 (second series), hits give low values 1.02 | S. cerevisiae deletion strains, locus YLR342W, strain FKS1, hits give low values 0.982 | S. cerevisiae deletion strains, locus YLR357W, strain rsc2, hits give low values 1.01 | S. cerevisiae deletion strains, locus YLR370C, strain arc18, hits give low values 0.963 | S. cerevisiae deletion strains, locus YLR371W, strain rom2, hits give low values 1.02 | S. cerevisiae deletion strains, locus YLR384C, strain iki3, hits give low values 0.973 | S. cerevisiae deletion strains, locus YLR418C, strain cdc73, hits give low values 1.02 | S. cerevisiae deletion strains, locus YML016C, strain PPZ1, hits give low values 1.01 | S. cerevisiae deletion strains, locus YML032C, strain rad52, hits give low values 1.02 | S. cerevisiae deletion strains, locus YML120C, strain ndi1, hits give low values 0.984 | S. cerevisiae deletion strains, locus YML124C, strain tub3, hits give low values 1 | S. cerevisiae deletion strains, locus YMR058W, strain fet3, hits give low values 0.95 | S. cerevisiae deletion strains, locus YMR078C, strain ctf18, hits give low values 1.02 | S. cerevisiae deletion strains, locus YMR125W, strain sto1, hits give low values 0.979 | S. cerevisiae deletion strains, locus YMR129W, hits give low values 0.984 | S. cerevisiae deletion strains, locus YMR205C, strain PFK2, hits give low values 0.97 | S. cerevisiae deletion strains, locus YMR223W, strain ubp8, hits give low values 1.02 | S. cerevisiae deletion strains, locus YMR231W, strain pep5, hits give low values 0.964 | S. cerevisiae deletion strains, locus YMR263W, strain SAP30, hits give low values 1.01 | S. cerevisiae deletion strains, locus YMR307W, strain GAS1, hits give low values 1.03 | S. cerevisiae deletion strains, locus YNL067W, strain RPL9B, hits give low values 1.02 | S. cerevisiae deletion strains, locus YNL071W, strain lat1, hits give low values 0.983 | S. cerevisiae deletion strains, locus YNL128W, strain TEP1, hits give low values 1.01 | S. cerevisiae deletion strains, locus YNL153C, strain GIM3, hits give low values 1 | S. cerevisiae deletion strains, locus YNL183C, strain NPR1, hits give low values 0.98 | S. cerevisiae deletion strains, locus YNL209W, strain ssb2, hits give low values 0.969 | S. cerevisiae deletion strains, locus YNL233W, strain BNI4, hits give low values 1 | S. cerevisiae deletion strains, locus YNL248C, strain rpa49, hits give low values 0.976 | S. cerevisiae deletion strains, locus YNL250W, strain rad50, hits give low values 1.02 | S. cerevisiae deletion strains, locus YNL271C, strain bni1, hits give low values 1.02 | S. cerevisiae deletion strains, locus YNL298W, strain CLA4, hits give low values 1.02 | S. cerevisiae deletion strains, locus YNL307C, strain MCK1, hits give low values 1.01 | S. cerevisiae deletion strains, locus YNL322C, strain KRE1 (second series), hits give low values 0.975 | S. cerevisiae deletion strains, locus YNL322C, strain KRE1, hits give low values 1.01 | S. cerevisiae deletion strains, locus YNR049C, strain mso1, hits give low values 0.983 | S. cerevisiae deletion strains, locus YNR052C, strain pop2, hits give low values 1.02 | S. cerevisiae deletion strains, locus YOL006C, strain TOP1, hits give low values 1.03 | S. cerevisiae deletion strains, locus YOL012C, strain htz1 1.42 | S. cerevisiae deletion strains, locus YOL147C, strain pex11, hits give low values 1.01 | S. cerevisiae deletion strains, locus YOR001W, strain rrp6, hits give low values 0.984 | S. cerevisiae deletion strains, locus YOR061W, strain CKA2, hits give low values 1.01 | S. cerevisiae deletion strains, locus YOR069W, strain VPS5, hits give low values 1.02 | S. cerevisiae deletion strains, locus YOR070C, strain gyp1, hits give low values 0.969 | S. cerevisiae deletion strains, locus YOR080W, strain dia2, hits give low values 0.991 | S. cerevisiae deletion strains, locus YOR083W, strain WHI5, hits give low values 0.986 | S. cerevisiae deletion strains, locus YOR106W, strain vam3, hits give low values 0.978 | S. cerevisiae deletion strains, locus YOR136W, strain idh2, hits give low values 1.01 | S. cerevisiae deletion strains, locus YOR144C, strain elg1, hits give low values 1.01 | S. cerevisiae deletion strains, locus YOR184W, strain ser1, hits give low values 1.03 | S. cerevisiae deletion strains, locus YOR231W, strain MKK1, hits give low values 1.05 | S. cerevisiae deletion strains, locus YOR265W, strain rbl2, hits give low values 0.975 | S. cerevisiae deletion strains, locus YOR270C, strain vph1, hits give low values 0.939 | S. cerevisiae deletion strains, locus YOR290C, strain snf2, hits give low values 0.982 | S. cerevisiae deletion strains, locus YOR316C, strain cot1, hits give low values 1.02 | S. cerevisiae deletion strains, locus YPL051W, strain arl3, hits give low values 0.979 | S. cerevisiae deletion strains, locus YPL055C, strain LGE1, hits give low values 1.02 | S. cerevisiae deletion strains, locus YPL078C, strain atp4, hits give low values 0.973 | S. cerevisiae deletion strains, locus YPL106C, strain sse1, hits give low values 0.969 | S. cerevisiae deletion strains, locus YPL240C, strain hsp82, hits give low values 0.979 | S. cerevisiae deletion strains, locus YPL241C, strain CIN2, hits give low values 1.01 | S. cerevisiae deletion strains, locus YPL256C, strain CLN2, hits give low values 1.1 | S. cerevisiae deletion strains, locus YPR119W, strain clb2, hits give low values 1.01 | S. cerevisiae deletion strains, locus YPR141C, strain kar3, hits give low values 1.02 | S. cerevisiae deletion strains, locus YPR163C, strain tif3, hits give low values 1.01 | S. cerevisiae deletion strains, locus YPR167C, strain met16, hits give low values 1.01 | S. cerevisiae deletion strains, strain wtn01, hits give low values 1.01 | S. cerevisiae strains, strain wild type, hits give low values 1.01
